Some of the results follow. Active and inactive are the calls of the source. No rule for the calls is given here.
target: Hepatocyte nuclear factor 4-alpha (Homo sapiens) (UniProt P41235); assay: HNF4-alpha DNA association modulation retest – biochemical, fluorescence polarization, FITC-DNA, confirmation (AID 1224897); details: HNF4A-FITC DNA binding, 1 h, at 12.5 µM, active compounds read high
Sequence (P41235 whole entry, looked up): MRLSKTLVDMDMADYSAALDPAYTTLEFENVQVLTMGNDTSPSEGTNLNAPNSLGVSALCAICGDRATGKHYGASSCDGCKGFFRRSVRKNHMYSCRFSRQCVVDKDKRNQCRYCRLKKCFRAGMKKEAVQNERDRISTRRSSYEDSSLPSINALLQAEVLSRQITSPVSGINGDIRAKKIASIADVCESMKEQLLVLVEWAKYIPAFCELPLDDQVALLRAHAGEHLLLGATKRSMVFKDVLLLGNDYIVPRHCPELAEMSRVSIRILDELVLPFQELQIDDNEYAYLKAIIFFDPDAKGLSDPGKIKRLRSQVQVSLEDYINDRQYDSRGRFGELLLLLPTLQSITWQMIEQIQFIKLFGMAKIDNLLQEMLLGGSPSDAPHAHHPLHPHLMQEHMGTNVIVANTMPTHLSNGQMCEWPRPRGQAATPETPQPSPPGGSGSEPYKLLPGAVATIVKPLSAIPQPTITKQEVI

Row | SMILES | activity change
1 | C/C(=N/Nc1nc(-c2ccccc2)c(CC(=O)O)s1)c1ccccc1 | 57.6% (active)
2 | Fc1cccc(Cc2c(-c3cccc(Cl)c3)nc3ccc(Br)cn23)c1 | 51% (active)
3 | COc1ccc(-c2nc3cc(C)ccn3c2NC2CCCCC2)cc1SC1CCCCC1 | 37.6% (active)
4 | Cn1cccc1/C=C1\SC(=S)N(NC(=O)c2ccc(Cl)cc2)C1=O | 72.5% (active)
5 | CCC(C)N1C(=O)S/C(=C/c2ccc(Sc3nc4ccccc4[nH]3)o2)C1=O (centres undefined) | 76.4% (active)
6 | Cc1cccc(COc2ccccc2/C=N/Nc2ccc([N+](=O)[O-])cc2)c1 | 56.9% (active)
7 | O=C1/C(=C/c2coc3ccc(O)cc3c2=O)SC(=S)N1c1ccccc1 | 57% (active)
8 | C#CCOCCOCCOCCNc1nc(N2CCN(C(=O)C([C@@H](C)O)n3cc([C@@H](N)CCCCN)nn3)CC2)nc(N2CCN(C(=O)[C@H](CCCCN)n3cc(CN)nn3)CC2)n1 (some centres undefined) | 108% (active)
9 | Cn1c2ccccc2c2cc(/C=C(\NC(=O)c3ccccc3)C(=O)NCC(=O)O)ccc21 | 45.6% (active)
